In PubChem BioAssay AID454 (Sanford-Burnham Center for Chemical Genomics, 2006):
Hit rate of the full screen: of about 10,000 compounds, about 25 (0.2%) were called active.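 The calls were made as follows: active = compound among top-ranked inhibitors of TNF-induced VCAM-1 adhesion protein staining, with the hit upheld by image or statistical review; inactive = the rest, including hits rejected on review.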 Shown is part of a subset that was picked to be rich in actives.

Assay: inhibitors of TNFa-induced VCAM-1 surface display, cell-based, plate reader, pooled HUVEC, TNFa stimulus (AID 454)
Settings: HUVEC TNFa-induced VCAM-1 surface immunofluorescence; hits give high values,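 compound tested at 5 µM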

SMILES	inhibition
Cc1cccc(C2=NCC(=O)N(CC(=O)NCc3ccco3)c3sc4c(c32)CCCC4)c1	78.7% (active)
O=C(Cn1cc(C(=O)c2ccccc2)c2ccccc21)NCc1ccco1	inactive
COc1ccc(CCn2c(O)c(C=NCc3cccnc3)c(=O)[nH]c2=O)cc1OC	inactive
CCOc1ccc(C2SCC(=O)Nc3c2c(=O)[nH]n3C2CCCCCC2)cc1 (stereo not given)	inactive
O=C(CN1C(=O)CN=C(c2ccccc2)c2ccccc21)NCc1ccco1	inactive
